# Laboratory results published in PubChem BioAssay AID504847 (National Center for Advancing Translational Sciences (NCATS), 2011).
# The whole screen tested about 400,000 compounds, of which about 3,700 (0.93%) were called active. Not shown: some 3% with an inconclusive outcome. Calls come from the whole dose curve; as a rule, active = well fitted inhibition curve with a large enough effect; inconclusive = small, poorly fitted or top-dose-only effect, or another doubt; inactive = no such curve, though single readings can be large or run the other way. For the sample, actives were picked, then their nearest neighbours and some compounds at random.
# Target: Vitamin D3 receptor (Homo sapiens) (UniProt P11473)
# Assay: Inhibitors of the vitamin D receptor (VDR): qHTS
# Settings: VDR-SRC2-3 peptide fluorescence polarization, 2 h; max response, negative = inhibition: active compounds read low
# How it was run: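 After 23 nl compound addition and a short centrifugation, plates sat for 2 hours at ambient temperature; polarization of fluorescence then indicated loss of VDR binding to peptide SRC2-3.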
# % is set by controls: 0 for no effect and ±100 for the full control effect; potency is the fitted concentration of half-maximal effect.
# Sequence of Vitamin D3 receptor (Homo sapiens) (P11473 whole entry, looked up): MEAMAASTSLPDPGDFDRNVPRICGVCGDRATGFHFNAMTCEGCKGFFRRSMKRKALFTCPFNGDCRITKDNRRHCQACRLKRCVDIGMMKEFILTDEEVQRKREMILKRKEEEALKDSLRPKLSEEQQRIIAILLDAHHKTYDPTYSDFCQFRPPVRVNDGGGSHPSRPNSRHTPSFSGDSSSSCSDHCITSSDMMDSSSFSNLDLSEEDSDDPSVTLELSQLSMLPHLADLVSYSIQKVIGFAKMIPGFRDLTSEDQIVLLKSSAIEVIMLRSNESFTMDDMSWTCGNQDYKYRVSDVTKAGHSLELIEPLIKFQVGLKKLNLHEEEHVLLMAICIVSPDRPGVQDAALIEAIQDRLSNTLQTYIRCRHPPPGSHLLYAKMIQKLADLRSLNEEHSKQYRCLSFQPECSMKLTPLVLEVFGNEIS
SMILES,Potency,"max response, negative = inhibition"
CCOc1ccc(NC(=O)CN(Cc2ccccc2)S(=O)(=O)c2ccc(Cl)cc2)cc1,–,3.79% (inactive)
CCC(=O)Nc1cccc(C(=O)OCc2cc(=O)n3nc(CC)sc3n2)c1,–,7.59% (inactive)
CCN(CC)C(=O)CSc1nnc(CNc2ccc(F)cc2)n1Cc1ccco1,–,6.05% (inactive)
COc1ccc(NC(=O)C2CCCN(S(=O)(=O)c3cccc4nonc34)C2)cc1Cl (stereo not given),–,-11.1% (inactive)
CCOc1ccc(N(Cc2ccccc2)C(=O)c2nc(SCC)ncc2Cl)cc1,–,3.07% (inactive)
COC(=O)c1sc(-c2ccc(C(C)(C)C)cc2)cc1NC(=O)/C=C/C(=O)O,28.2 µM (active),–
Cc1nn(-c2ccc(N3CCCCC3)nn2)c(C)c1CCC(=O)NCc1ccc(F)cc1,–,11.6% (inactive)
Cc1ccnc(-n2sc3ccccc3c2=O)n1,25.1 µM (active),–
CCOc1ccc(C(=O)CCC(=O)Nc2ccncc2)cc1,–,-4.74% (inactive)
Cc1ccc(Sc2cc(C(=O)c3ccccc3C(=O)O)ccc2[N+](=O)[O-])cc1,–,-16.9% (inactive)
CCCCN1C(=O)/C(=C(/C#N)C(N)=O)c2ccccc21,50.1 µM (active),–
Cc1cccn2c(=O)c3cc(C(=O)NC4CCCCC4)sc3nc12,–,8.23% (inactive)
O=C(CSc1nc(-c2cccc(F)c2)[nH]c1-c1ccccc1)Nc1ccc2c(c1)OCO2,–,-7.99% (inactive)
Cc1cccc(N2CCN(C(=O)Cn3ncc4c5ccccc5n(C)c4c3=O)CC2C)c1 (stereo not given),–,4.17% (inactive)
CCOC(=O)c1c(C)[nH]c(CCC(=O)NCCCN2CCN(c3cc(C)ccc3C)CC2)c1C,–,1.52% (inactive)
Cc1cccc(OCCCC(=O)Nc2sc3c(c2C(N)=O)CCC(C)C3)c1 (stereo not given),–,0.722% (inactive)
COc1ccc(-c2nc(CN3CCC(C(=O)NCc4ccccc4)CC3)c(C)o2)cc1OC,–,-18.6% (inactive)
COc1ccccc1CNc1ncnc2ccc(-c3ccc4c(c3)OCO4)cc12,–,-6.36% (inactive)
O=c1c(O)c(Br)ccc2c(Br)c(O)c(O)c(O)c12,7.94 µM (active),–
CN(C)c1nc(=Nc2cccc(Cl)c2)ss1,25.1 µM (active),–
CC1CCN(C(=S)c2ccc(-c3ccc(Cl)cc3Cl)o2)CC1,79.4 µM (active),–
COc1ccc(Cn2ccn(Cc3cccc(OC)c3)c(=O)c2=O)cc1,–,6.97% (inactive)
Cc1cccc(C2CC(=O)Oc3c2c(=O)n(C)c2ccccc32)c1 (stereo not given),–,0.823% (inactive)
CCc1ccccc1NC(=O)Cn1c(=O)n(CC2CCC(C(=O)NCCc3ccccc3)CC2)c(=O)c2ccccc21 (stereo not given),–,-18.5% (inactive)
O=C(NC(=S)Nc1ccccc1C(=O)O)c1ccc(-c2ccc(Br)cc2)o1,70.8 µM (active),–
